Screen size: about 640,000 compounds; about 9,300 (1.5%) were called active. No stated cut-off is given here; in the data, active means inhibition above about 32%; inactive means the rest. Shown is part of a subset that was picked to be rich in actives.
assay: TEAD-YAP interaction inhibition, primary screen, TEAD-YAP interaction inhibitor project, luminescence, HEK-TIYL cells (AID 1259422); details: TEAD-Gal4/YAP UAS-luciferase luminescence, at 9.12 µM, active compounds read high;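 further: 0% = median of test compound wells and 100% = reference inhibitor wells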

| SMILES | inhibition |
| --- | --- |
| O=C1N=c2ccccc2=C1c1[nH]c(=S)n(-c2ccccc2)c1O | -4.63% (inactive) |
| CCOc1ccccc1C(=O)NCc1ccccc1 | -14.4% (inactive) |
| O=C(c1cccc2nc3ccccc3nc12)N1CCCCCC1 | -1.97% (inactive) |
| COc1ccc(OCC(=O)Nc2nc3ccc(C)cc3s2)cc1 | -5.48% (inactive) |
| O=C(O)C(CCC(=O)N1CCOCC1)N1C(=O)c2ccccc2C1=O (centres undefined) | -9.92% (inactive) |
| O=C(NCCc1ccccc1)c1csc(Nc2ccccc2)n1 | -24.6% (inactive) |
| CC(C)Cn1c(C2CC(=O)N(c3ccccc3)C2)nc2ccccc21 (centres undefined) | 3.79% (inactive) |
| Cc1noc(/C=C/N(C)C)c1S(=O)(=O)N1CCC(C(=O)N2CCCC2)CC1 | -1.15% (inactive) |
| O=C(NCC1CCCO1)c1ncoc1-c1cccc(Cl)c1 (centres undefined) | -34.8% (inactive) |
| O=C(Nc1ccc([N+](=O)[O-])cc1Cl)c1ccccc1Br | 12.3% (inactive) |
| Cc1nc(C)c(-c2csc(Nc3ccc(Br)cc3)n2)s1 | 52.5% (active) |
| CCN(CC)C(=O)CSc1nc2ccsc2c(=O)n1CCc1ccccc1 | 16.3% (inactive) |
| COC(=O)/C=C(C(=O)OC)/C(C(=O)OC)=C1\Nc2ccccc2NC1=O | 8.52% (inactive) |
| COCCNC(=O)c1ccc2c(c1)N=C(C)c1cc(C)ccc1S2 | 67.6% (active) |
| COc1ccc(CC(=O)Nc2nnc(SCC(=O)Nc3nnc(C)s3)s2)cc1 | 12.5% (inactive) |
| COC(=O)c1c(C)oc2ccc(NS(=O)(=O)c3cccc4cccnc34)cc12 | 28.9% (inactive) |
| O=C(Nc1nc2ccccc2s1)c1sc2ccccc2c1Cl | 38.5% (active) |
| Cc1ccc2oc(-c3ccc(C)c(N)c3)nc2c1 | 53.6% (active) |
| COC(=O)c1nnn(CC(=O)Nc2ccc3c(c2)OCCO3)c1C(=O)OC | 9.22% (inactive) |
| Oc1ccc(O)c(/C=N/Nc2nnc3c(n2)[nH]c2ccccc23)c1 | 49% (active) |

| SMILES | inhibition |
| --- | --- |
| O=C(NCCCN1CCCC1=O)c1ccc2c(c1)N(Cc1ccccc1)C(=O)CS2=O (centres undefined) | -1.97% (inactive) |
| O=c1oc2ccccc2cc1-c1cn(-c2ccccc2)c(=S)[nH]1 | 72.7% (active) |
| Cc1nc(NC(=O)c2ccoc2C)sc1C | -21.2% (inactive) |
| COc1ccc(/C=N/NC(=O)CNc2cccc3ccccc23)cc1Cl | 8.35% (inactive) |
| Cc1nc(C)n(-c2ccc(Nc3cc(-n4ccnn4)ccn3)cc2)n1 | 1.02% (inactive) |
| COc1cccc(NC(=O)Cn2c(=O)c(C(F)(F)F)nc3ccccc32)c1 | 5.63% (inactive) |
| FC(F)(F)c1cccc(Nc2ccc(Br)cn2)c1 | 9.99% (inactive) |
| COc1cc(NC(=O)c2ccccc2)c(C(=O)O)cc1OC | 7.96% (inactive) |
| CC(C)CC(C(=O)N1CCOCCN(C(=O)C(CC(C)C)N2C(=O)c3ccccc3C2=O)CCOCC1)N1C(=O)c2ccccc2C1=O (centres undefined) | -2.73% (inactive) |
| COc1ccccc1Nc1cc(C)nc2ccc(Cl)cc12 | 4.34% (inactive) |
| CCOc1ccc2nc(NC(=O)C3CC3)sc2c1 | -49.8% (inactive) |
| CC1=C(C(=O)OCC2CCCO2)C(c2cccs2)C2=C(CC(c3cccs3)CC2=O)N1 (centres undefined) | 9.36% (inactive) |
| CCOc1cc2c(cc1OCC)C(c1cc(OC)ccc1OC)NCC2 (centres undefined) | 6.48% (inactive) |
| Cc1cnc(Nc2ccc(N3CCOCC3)cc2)nc1Nc1ccccc1-c1ncn[nH]1 | 68.8% (active) |
| CCC(Sc1nc(Nc2ccc(F)c(F)c2)c2ccccc2n1)C(=O)Nc1ccc2c(c1)OCO2 (centres undefined) | 6.11% (inactive) |
| Oc1ccccc1-c1nc2cnccn2c1NCc1ccccc1 | -6.9% (inactive) |
| CCN1/C(=C/c2ccc3cc(OC)ccc3[n+]2CC)Sc2c1ccc1c2CCCC1 | 87.9% (active) |
| Cc1cc(C)cc(NC2=C(N3CCN(C)CC3)C(=O)c3ccccc3C2=O)c1 | 14.2% (inactive) |
| O=C(NC1CCCCC1)c1ccc(Cn2c(=S)[nH]c3cc4c(cc3c2=O)OCO4)cc1 | -6.89% (inactive) |
| CC(C)C(=O)N=C1N=C2C=CC(Cl)=CN2Cc2ccccc21 | -43.4% (inactive) |

| SMILES | inhibition |
| --- | --- |
| CC(C)n1c(Nc2cnccn2)nc2c(NCCc3ccc(O)cc3)ncnc21 | 14.1% (inactive) |
| CC1CCc2sc(NC(=O)Cc3cccc4ccccc34)c(C#N)c2C1 (centres undefined) | 2.89% (inactive) |
| NC(=O)COC(=O)c1cccc(S(=O)(=O)NCc2ccccc2)c1 | -3.84% (inactive) |
| O=C(NC(=O)c1ccccn1)NC(c1ccccc1)c1ccccc1 | -3.05% (inactive) |
| C=CCc1ccc(OCCN2CC(C)OC(C)C2)c(OC)c1 (centres undefined) | -7.73% (inactive) |
| CCOC(=O)c1ccc(CN(Cc2ccc(Br)cc2)S(=O)(=O)c2cc(Cl)cc(Cl)c2)cc1 | 11.6% (inactive) |
| CC(=O)Nc1ccc(Nc2cc(C)nc(NCc3ccc4c(c3)OCO4)n2)cc1 | 31.4% (inactive) |
| COCCOC(=O)C1=C(C)NC2=C(C(=O)CC(c3ccccc3)C2)C1c1cc(OC)ccc1OC (centres undefined) | 8.28% (inactive) |
| COc1cccc(/C=C/C(=O)c2cc3ccccc3oc2=O)c1 | -6.12% (inactive) |
| O=C(Oc1cc(-c2ccc(Cl)cc2)c2oc(=O)sc2c1)c1ccccc1 | -3.66% (inactive) |
| COC(=O)C(NNc1ccccc1C)(NC(=O)c1ccc(Cl)cc1)C(F)(F)F (centres undefined) | -4.69% (inactive) |
| COc1cccc(/C=N/NC(=O)c2ccccc2I)c1O | 13.4% (inactive) |
| CCC(=O)Nc1ccc(C2=NNC(=NC)SC2)cc1 | -4.44% (inactive) |
| CCCCSc1nnc(NC(=O)C2CC2)s1 | -17.5% (inactive) |
| COc1cc(/C=N/N=C2/NC(=O)CS2)ccc1OC(=O)c1ccccc1C | 3.4% (inactive) |
| COc1ccc2cc(C)c3nn(CN4CCOCC4)c(=O)n3c2c1 | 1.32% (inactive) |
| CCOc1ccc(-n2c(-c3ccc4c(c3)OCCO4)c[n+]3c2CCCCC3)cc1 | 85.2% (active) |
| c1ccc2c(Nc3nc(NCCN4CCOCC4)c4ncn(-c5ccsc5)c4n3)nccc2c1 | 19.8% (inactive) |
| CCCn1c(-c2ccc(S(=O)(=O)N(C)C)cc2)csc1=Nc1ccccc1 | 35.3% (active) |

— PubChem BioAssay AID1259422 (The Scripps Research Institute Molecular Screening Center, 2018)
